Source: PubChem BioAssay
For some assays here: Results with a measured potency or affinity are listed apart. Active and inactive are the calls of the source. Unless noted, no rule for the calls is given here.

Key:
[1] = antimalarial activity against Dd2 strain (AID 2302;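 active = growth inhibition above 50% at the single 2 µM test dose, taken to imply half-maximal potency below 2 µM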;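 also: 0% = DMSO untreated growth and 100% = chloroquine plus artemisinin killed control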); details: P. falciparum Dd2 in RBCs, LDH growth readout, 72 h; at 2 µM; stronger effect = higher value
[2] = human hepatoma cell viability loss – ATP luminescence, cytotoxicity control for P. falciparum antimalarial project, primary screen (AID 2303;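 active = inhibition above 50%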;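 also: 0% = DMSO wells and 100% = digitonin-killed cells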); details: HepG2 viability, 24-48 h, at 10 µM, stronger effect = higher value
[3] = target: L-lactate dehydrogenase (Plasmodium falciparum (isolate CDC / Honduras)) (UniProt Q27743); assay: PfLDH activity inhibition – cell lysate, 3D7 strain, counter-screen for P. falciparum growth inhibition project (AID 2304);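 also: 0% = vehicle and 100% = reference inhibitor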; details: P. falciparum 3D7 crude extract, LDH APAD/NBT absorbance; at 2 µM; stronger effect = higher value
Chain of L-lactate dehydrogenase (Plasmodium falciparum (isolate CDC / Honduras)) (Q27743 whole entry, looked up): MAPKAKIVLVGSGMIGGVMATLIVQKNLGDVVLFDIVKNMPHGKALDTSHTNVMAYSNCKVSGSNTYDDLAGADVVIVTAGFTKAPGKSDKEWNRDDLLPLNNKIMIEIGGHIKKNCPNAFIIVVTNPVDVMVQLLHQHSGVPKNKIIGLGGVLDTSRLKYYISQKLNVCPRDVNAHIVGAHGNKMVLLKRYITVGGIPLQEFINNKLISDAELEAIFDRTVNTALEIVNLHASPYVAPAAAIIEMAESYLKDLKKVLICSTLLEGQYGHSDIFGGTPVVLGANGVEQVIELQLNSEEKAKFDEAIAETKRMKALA

[4] = inhibition of 3D7 malaria parasite growth – strain 3D7 (AID 2306);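 also: 0% = DMSO wells and 100% = chloroquine plus artemisinin control wells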; details: P. falciparum 3D7 erythrocytic growth, LDH absorbance, 72 h; at 2 µM; stronger effect = higher value
[5] = target: Calcium-dependent protein kinase 1 (Plasmodium falciparum (isolate 3D7)) (UniProt P62344); assay: PfCDPK1 kinase inhibitors, biochemical, TCAMS library (AID 1159585; cut-off not given, nearly all actives have IC50 up to about 0.98 µM;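 also: inhibitors leave more ATP so luminescence rises with inhibition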); details: recombinant PfCDPK1, Kinase-Glo ATP depletion luminescence
Chain of Calcium-dependent protein kinase 1 (Plasmodium falciparum (isolate 3D7)) (P62344 whole entry, looked up): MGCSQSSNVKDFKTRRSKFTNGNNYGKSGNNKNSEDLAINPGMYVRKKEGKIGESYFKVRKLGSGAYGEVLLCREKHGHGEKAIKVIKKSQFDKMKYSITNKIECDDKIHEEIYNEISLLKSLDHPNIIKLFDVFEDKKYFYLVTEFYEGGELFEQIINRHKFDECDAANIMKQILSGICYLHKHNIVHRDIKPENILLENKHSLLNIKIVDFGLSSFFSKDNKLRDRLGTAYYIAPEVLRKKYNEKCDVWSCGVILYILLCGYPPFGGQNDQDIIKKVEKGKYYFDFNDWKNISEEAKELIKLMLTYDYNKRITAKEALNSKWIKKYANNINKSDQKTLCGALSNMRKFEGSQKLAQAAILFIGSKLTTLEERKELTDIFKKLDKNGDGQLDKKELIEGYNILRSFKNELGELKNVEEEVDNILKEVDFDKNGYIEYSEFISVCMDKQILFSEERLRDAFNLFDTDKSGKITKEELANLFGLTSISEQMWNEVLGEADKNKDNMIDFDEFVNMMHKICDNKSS

[6] = target: Plasmodium falciparum protein kinase 6 (PK6, PF3D7_1337100) (UniProt Q8IDW1); assay: PfPK6 kinase inhibitors, biochemical, TCAMS library (AID 1159586); details: recombinant PfPK6, Kinase-Glo ATP depletion luminescence
Chain of Plasmodium falciparum protein kinase 6 (PK6, PF3D7_1337100) (Q8IDW1 1-305): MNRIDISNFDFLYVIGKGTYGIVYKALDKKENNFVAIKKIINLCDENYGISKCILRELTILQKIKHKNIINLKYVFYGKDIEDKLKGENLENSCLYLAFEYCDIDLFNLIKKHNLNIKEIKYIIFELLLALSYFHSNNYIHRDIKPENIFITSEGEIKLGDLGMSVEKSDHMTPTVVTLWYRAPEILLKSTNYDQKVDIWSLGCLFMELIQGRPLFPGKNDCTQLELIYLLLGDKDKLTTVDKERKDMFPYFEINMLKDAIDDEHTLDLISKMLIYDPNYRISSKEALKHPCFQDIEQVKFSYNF

[7] = target: Protein kinase 7 (PK7), Plasmodium falciparum 3D7 (PF3D7_0213400) (UniProt Q7YTF7); assay: inhibition of Plasmodium PK7 catalytic activity – biochemical, TCAMS antimalarial set, Kinase-Glo luminescence (AID 1159587); details: recombinant PfPK7, Kinase-Glo ATP depletion luminescence
Chain of Protein kinase 7 (PK7), Plasmodium falciparum 3D7 (PF3D7_0213400) (Q7YTF7 1-343): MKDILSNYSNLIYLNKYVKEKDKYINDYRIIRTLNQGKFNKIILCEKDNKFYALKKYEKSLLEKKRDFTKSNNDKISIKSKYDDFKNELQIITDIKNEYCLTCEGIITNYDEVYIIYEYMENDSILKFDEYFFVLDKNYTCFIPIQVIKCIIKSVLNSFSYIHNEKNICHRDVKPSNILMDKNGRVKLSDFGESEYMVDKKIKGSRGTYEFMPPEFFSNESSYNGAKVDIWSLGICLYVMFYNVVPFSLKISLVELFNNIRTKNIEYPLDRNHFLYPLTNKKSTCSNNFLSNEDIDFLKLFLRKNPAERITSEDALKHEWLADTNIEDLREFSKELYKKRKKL

[8] = target: Calcium-dependent protein kinase 4 (Plasmodium falciparum (isolate 3D7)) (UniProt Q8IBS5); assay: PfCDPK4 kinase inhibitors, biochemical, TCAMS library (AID 1159588; cut-off not given, nearly all actives have IC50 up to about 0.91 µM); details: recombinant PfCDPK4, Kinase-Glo ATP depletion luminescence
Chain of Calcium-dependent protein kinase 4 (Plasmodium falciparum (isolate 3D7)) (Q8IBS5 whole entry, looked up): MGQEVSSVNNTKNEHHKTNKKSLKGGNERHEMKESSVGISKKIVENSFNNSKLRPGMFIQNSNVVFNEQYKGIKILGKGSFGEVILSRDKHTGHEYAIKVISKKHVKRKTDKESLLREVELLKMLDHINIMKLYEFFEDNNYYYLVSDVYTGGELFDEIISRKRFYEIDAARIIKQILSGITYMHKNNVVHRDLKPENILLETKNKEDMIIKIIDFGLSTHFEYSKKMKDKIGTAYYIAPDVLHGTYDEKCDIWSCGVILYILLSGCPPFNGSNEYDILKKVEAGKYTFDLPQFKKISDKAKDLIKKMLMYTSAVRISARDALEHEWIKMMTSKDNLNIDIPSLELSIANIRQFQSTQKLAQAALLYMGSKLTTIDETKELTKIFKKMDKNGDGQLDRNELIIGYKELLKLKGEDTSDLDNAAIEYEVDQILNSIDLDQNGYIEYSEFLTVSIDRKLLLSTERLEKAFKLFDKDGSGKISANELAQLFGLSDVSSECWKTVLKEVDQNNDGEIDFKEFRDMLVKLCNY

CCCCN1CCN(Cc2cccc(NC(=O)c3ccc(Cl)c(Cl)c3)c2)CC1
active: growth inhibition [4] 88%
inactive: growth inhibition [1] 24% | inhibition [2] 21% | inhibition [3] 1% | outcome [5] | outcome [6] | outcome [7] | outcome [8]

CCN(CC)CCOc1ccc(C(O)(C#CC(O)(c2ccc(C)cc2)c2ccc(OCCN(CC)CC)cc2)c2ccc(C)cc2)cc1 (stereo not given)
active: growth inhibition [1] 98% | inhibition [2] 94% | growth inhibition [4] 97%
inactive: inhibition [3] 6% | outcome [5] | outcome [6] | outcome [7] | outcome [8]

COc1ccc2nccc([C@@H](O)CN3CCC(NS(=O)(=O)c4cc5c(cc4Cl)SCC(=O)N5)CC3)c2c1
active: growth inhibition [4] 88%
inactive: growth inhibition [1] 0% | inhibition [2] 5% | inhibition [3] 0% | outcome [5] | outcome [6] | outcome [7] | outcome [8]

Cc1cc(N2CCCC2)nc(Nc2ccc(NC(=O)c3ccco3)cc2)n1
inactive: growth inhibition [1] 43% | inhibition [2] 23% | inhibition [3] -3% | outcome [5] | outcome [6] | outcome [7] | outcome [8]
active: growth inhibition [4] 100%

COCCCNC(=O)C1CCN(C(c2ccc(Cl)cc2)c2ccc(Cl)cc2)CC1
inactive: inhibition [2] 5% | inhibition [3] 0% | outcome [5] | outcome [6] | outcome [7] | outcome [8]
active: growth inhibition [1] 63% | growth inhibition [4] 91%

COc1c(C2CCN(CCCCNC(=O)c3ccc(-c4ccc(Cl)cc4)c(OCCN(C)C)c3)CC2)ccc2c1CCCC2
active: growth inhibition [1] 86% | inhibition [2] 100% | growth inhibition [4] 101%
inactive: inhibition [3] 2% | outcome [5] | outcome [6] | outcome [7] | outcome [8]

CN(C)c1ccc2c(c1)Sc1cc(N(C)C)ccc1N2C(=O)c1cccc(C(=O)O)c1
active: growth inhibition [1] 73% | growth inhibition [4] 99%
inactive: inhibition [2] 8% | inhibition [3] -3% | outcome [5] | outcome [6] | outcome [7] | outcome [8]

CCCCCCN1CCC(NCc2cccc3ccccc23)CC1
inactive: growth inhibition [1] 12% | inhibition [2] 21% | inhibition [3] 0% | outcome [5] | outcome [6] | outcome [7] | outcome [8]
active: growth inhibition [4] 95%

COc1ccc2nccc(NN=Cc3ccc([N+](=O)[O-])cc3)c2c1
active: growth inhibition [1] 68% | growth inhibition [4] 100%
inactive: inhibition [2] 9% | inhibition [3] -2% | outcome [5] | outcome [6] | outcome [7] | outcome [8]

COc1cc2nc(N(C)CC3COc4ccccc4O3)nc(N)c2cc1OC (stereo not given)
active: growth inhibition [4] 94%
inactive: growth inhibition [1] 26% | inhibition [2] 11% | inhibition [3] -1% | outcome [5] | outcome [6] | outcome [7] | outcome [8]

COc1ccc2cc(-c3nc(-c4c(Cl)cccc4Cl)[nH]c3-c3ccnc(NCCCN4CCCCC4C)c3)ccc2c1 (stereo not given)
active: growth inhibition [1] 86% | growth inhibition [4] 94%
inactive: inhibition [2] 19% | inhibition [3] -1% | outcome [5] | outcome [6] | outcome [7] | outcome [8]

Cc1ccc(-c2cc(C(=O)Nc3ccc(S(=O)(=O)N(C)Cc4ccccc4)cc3)[nH]n2)c(O)c1
active: growth inhibition [1] 67% | growth inhibition [4] 99%
inactive: inhibition [2] 34% | inhibition [3] -1% | outcome [5] | outcome [6] | outcome [7] | outcome [8]

c1ccc2[nH]c(-c3ccc(-c4ccc(CN5CCN(CCN6CCOCC6)CC5)cc4)cc3)nc2c1
active: growth inhibition [1] 99% | growth inhibition [4] 98%
inactive: inhibition [2] 43% | inhibition [3] -1% | outcome [5] | outcome [6] | outcome [7] | outcome [8]

CN(C)C(=O)c1cc(CNCc2ccccc2)ccc1-c1cccc(CNCc2ccc(-c3ccccc3)cc2)c1
inactive: growth inhibition [1] 12% | inhibition [2] 27% | inhibition [3] -3% | outcome [5] | outcome [6] | outcome [7] | outcome [8]
active: growth inhibition [4] 90%

CCc1ccc(-n2cc(C(=O)c3cc(Br)ccc3O)cc(C#N)c2=O)cc1
active: growth inhibition [4] 97%
inactive: growth inhibition [1] 30% | inhibition [2] 9% | inhibition [3] -2% | outcome [5] | outcome [6] | outcome [7] | outcome [8]

CN(C)C(CNC(=O)c1cc(-c2ccncc2)c(-c2ccc(NC(=O)Nc3cccc(F)c3)cc2)o1)c1ccccc1 (stereo not given)
active: growth inhibition [1] 99% | growth inhibition [4] 100%
inactive: inhibition [2] 11% | inhibition [3] 3% | outcome [5] | outcome [6] | outcome [7] | outcome [8]

COc1ccc2nc3cc(Cl)ccc3c(NCCc3ccccc3)c2c1
active: growth inhibition [1] 82% | growth inhibition [4] 94%
inactive: inhibition [2] -1% | inhibition [3] 8% | outcome [5] | outcome [6] | outcome [7] | outcome [8]

COc1ccc(NC(=O)/C=C/c2ccccc2Cl)cc1OCCN1CCC(NCc2cccnc2)CC1
active: growth inhibition [1] 88% | growth inhibition [4] 101%
inactive: inhibition [2] 12% | inhibition [3] 1% | outcome [5] | outcome [6] | outcome [7] | outcome [8]

CCCC1(NC[C@@H](O)[C@H](Cc2ccccc2)NC(=O)c2cc(NCC)cc(N3CCCCS3(=O)=O)c2)CCCCC1
active: growth inhibition [1] 98% | growth inhibition [4] 101%
inactive: inhibition [2] 4% | inhibition [3] -4% | outcome [5] | outcome [6] | outcome [7] | outcome [8]

Cc1cccn2c(=O)c3cc(C(=O)NCc4cccnc4)c(=N)n(CCc4ccccc4)c3nc12
active: growth inhibition [4] 99%
inactive: growth inhibition [1] 38% | inhibition [2] -2% | inhibition [3] -2% | outcome [5] | outcome [6] | outcome [7] | outcome [8]

CC1(CCc2ccccc2)N=C(N)N(Cc2ccccc2)C(=O)C1c1ccc(Cl)c(Cl)c1 (stereo not given)
active: growth inhibition [1] 96% | inhibition [2] 100% | growth inhibition [4] 97%
inactive: inhibition [3] -4% | outcome [5] | outcome [6] | outcome [7] | outcome [8]

CCCc1cc(NC2CCN(C)CC2)nc(Nc2cccc(OC)c2)n1
inactive: growth inhibition [1] 28% | inhibition [2] 31% | inhibition [3] -3% | outcome [5] | outcome [6] | outcome [7] | outcome [8]
active: growth inhibition [4] 100%

O=C(Nc1ccc(N2CCCCC2)c(Cl)c1)c1ccco1
inactive: inhibition [2] -1% | inhibition [3] -6% | outcome [5] | outcome [6] | outcome [7] | outcome [8]
active: growth inhibition [1] 95% | growth inhibition [4] 96%

CC(C)C[C@H](Nc1ccnc(NCC2CCCCC2)n1)C(=O)Nc1ccccc1
active: growth inhibition [4] 87%
inactive: growth inhibition [1] 42% | inhibition [2] 6% | inhibition [3] 2% | outcome [5] | outcome [6] | outcome [7] | outcome [8]

COc1ccc(NC(=O)CSc2nc(-c3ccccc3Cl)ns2)cc1
inactive: inhibition [2] 11% | inhibition [3] 0% | outcome [5] | outcome [6] | outcome [7] | outcome [8]
active: growth inhibition [1] 75% | growth inhibition [4] 96%

N#Cc1ccc(N2CCN(C(=O)c3cccc(-c4noc(C(F)(F)F)n4)c3)CC2)nc1
active: growth inhibition [1] 58% | growth inhibition [4] 84%
inactive: inhibition [2] 18% | inhibition [3] 3% | outcome [5] | outcome [6] | outcome [7] | outcome [8]

O=C(Nc1ccc2nccc(N3CCN4CCC[C@H]4C3)c2c1)c1ccc(Cl)c(Cl)c1
inactive: inhibition [2] 18% | inhibition [3] -8% | outcome [5] | outcome [6] | outcome [7] | outcome [8]
active: growth inhibition [1] 98% | growth inhibition [4] 101%

Cc1cc(OCCCN2CCC(NS(=O)(=O)c3cc(Br)c(Cl)s3)CC2)c2ccccc2n1
active: growth inhibition [4] 95%
inactive: growth inhibition [1] 39% | inhibition [2] 5% | inhibition [3] 3% | outcome [5] | outcome [6] | outcome [7] | outcome [8]

O=C(/C=C/c1ccc(Cl)c(Cl)c1)NCCCCCN1CCCC(CCCNC(=O)Nc2ccc(C(F)(F)F)cc2)C1 (stereo not given)
active: inhibition [2] 58% | growth inhibition [4] 101%
inactive: growth inhibition [1] 48% | inhibition [3] -4% | outcome [5] | outcome [6] | outcome [7] | outcome [8]

Cc1ccc(NC(=O)c2ccc(CN3CCCN(CCC(C)C)CC3)cc2)cc1F
active: growth inhibition [4] 91%
inactive: growth inhibition [1] 31% | inhibition [2] 40% | inhibition [3] 1% | outcome [5] | outcome [6] | outcome [7] | outcome [8]

Cc1ccc(/C=C/C(=O)NCCCCCN2CCN(C(=O)Nc3ccc(Cl)c(C(F)(F)F)c3)CC2)cc1
active: growth inhibition [4] 93%
inactive: growth inhibition [1] -3% | inhibition [2] 10% | inhibition [3] -2% | outcome [5] | outcome [6] | outcome [7] | outcome [8]

COc1cccc2cc(C(=O)N[C@@H](CC(C)C)C(=O)N[C@H](/C=N/NC(=O)Cc3cccnc3)CCc3ccccc3)oc12
active: growth inhibition [1] 54% | growth inhibition [4] 82%
inactive: inhibition [2] 6% | inhibition [3] 2% | outcome [5] | outcome [6] | outcome [7] | outcome [8]

COc1ccc(CN2CCC(CNCc3cccc(-c4ccccc4)c3)CC2)cc1
active: growth inhibition [1] 92% | inhibition [2] 96% | growth inhibition [4] 100%
inactive: inhibition [3] 2% | outcome [5] | outcome [6] | outcome [7] | outcome [8]

O=C1OC(c2ccccc2)(c2ccccn2)CN1C1CCN(Cc2cccn2-c2ccc(Cl)cc2)CC1 (stereo not given)
inactive: inhibition [2] 21% | inhibition [3] -5% | outcome [5] | outcome [6] | outcome [7] | outcome [8]
active: growth inhibition [1] 98% | growth inhibition [4] 99%

COCCn1c(C)nc2ccccc2c1=O
active: growth inhibition [1] 67% | growth inhibition [4] 89%
inactive: inhibition [2] -3% | inhibition [3] -3% | outcome [5] | outcome [6] | outcome [7] | outcome [8]

COc1ccc2cc(C(c3nnnn3CC3CCCO3)N3CCc4ccccc43)c(=O)[nH]c2c1 (stereo not given)
inactive: growth inhibition [1] 3% | inhibition [2] -3% | inhibition [3] -1% | outcome [5] | outcome [6] | outcome [7] | outcome [8]
active: growth inhibition [4] 94%

O=C(Cn1c(CCc2cccc(F)c2F)cc(=O)c2cccnc21)N(CCn1ccnc1)Cc1ccc(-c2ccc(C(F)(F)F)cc2)cc1
inactive: inhibition [2] 39% | inhibition [3] 0% | outcome [5] | outcome [6] | outcome [7] | outcome [8]
active: growth inhibition [1] 62% | growth inhibition [4] 99%

O=C(Nc1cccc(CN2CCCN(Cc3ccc4c(c3)OCO4)CC2)c1)c1ccc(Cl)c(Cl)c1
inactive: growth inhibition [1] 10% | inhibition [2] 34% | inhibition [3] -2% | outcome [5] | outcome [6] | outcome [7] | outcome [8]
active: growth inhibition [4] 92%

COc1cc(Cc2cnc(N)nc2N)cc(CC(C)O)c1O (stereo not given)
inactive: growth inhibition [1] 2% | inhibition [2] -2% | inhibition [3] -2% | outcome [5] | outcome [6] | outcome [7] | outcome [8]
active: growth inhibition [4] 93%

COc1cc2ncnc(Nc3ccc(OCc4ccccc4)c(I)c3)c2cc1OC
active: growth inhibition [1] 62% | growth inhibition [4] 98%
inactive: inhibition [2] 11% | inhibition [3] 5% | outcome [5] | outcome [6] | outcome [7] | outcome [8]
